Rows were chosen to be rich in hits. Some 27% of all compounds tested hit in one or more screens of this group.
CYP2C9 inh: blockers of cytochrome P450 2C9 activity – biochemical, luminescence, ADME assay, primary screen | P11712 | CYP2C9 Supersomes, luciferin-H conversion | inhibition, % at 5 µM | 20% of 96,000 active | AID 777, 2007;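 active = blocking of liver enzyme CYP2C9 beyond about 50% at 5 µM, limit read from the data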
EphB4 ephrin blk: EphB4-ephrin-B2 interaction antagonists, primary screen, biochemical, TNYL-RAW peptide probe, fluorescence polarization; AID 720, 2007; EphB4 LBD / TNYL-RAW-Alexa532 peptide; Ephrin type-B receptor 4 (Homo sapiens), P54760; inhibition, % at 7 µM; 0.15% of 97,000 active;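 active = inhibition above the screen-wide mean inhibition plus 3 SD, cut at about 15% in these data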
CYP2C9 activ: human CYP2C9 activators, primary screen, biochemical, luminescence; AID 1024, 2008; recombinant CYP2C9, luciferin-H conversion; stronger effect = higher value; factor 1 = untreated enzyme, 0 = blocked; Cytochrome P450 2C9 (Homo sapiens), P11712; activation factor at 5 µM; 1.4% of 96,000 active;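 active = activation factor of 2 or more for CYP2C9 at a 5 µM dose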
CYP2C19 activ: human CYP2C19 activators, primary screen, biochemical, luminescence | Cytochrome P450 2C19 (Homo sapiens), P33261 | recombinant CYP2C19, luciferin-H EGE luminescence; stronger effect = higher value; 0 = fully inhibited enzyme, 1 = untreated enzyme | activation factor at 5 µM | 96,000 tested, under 10 active | AID 1025, 2008;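 active = activation factor of at least 2 at 5 µM in the primary screen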
Target sequence (P33261 whole entry, looked up): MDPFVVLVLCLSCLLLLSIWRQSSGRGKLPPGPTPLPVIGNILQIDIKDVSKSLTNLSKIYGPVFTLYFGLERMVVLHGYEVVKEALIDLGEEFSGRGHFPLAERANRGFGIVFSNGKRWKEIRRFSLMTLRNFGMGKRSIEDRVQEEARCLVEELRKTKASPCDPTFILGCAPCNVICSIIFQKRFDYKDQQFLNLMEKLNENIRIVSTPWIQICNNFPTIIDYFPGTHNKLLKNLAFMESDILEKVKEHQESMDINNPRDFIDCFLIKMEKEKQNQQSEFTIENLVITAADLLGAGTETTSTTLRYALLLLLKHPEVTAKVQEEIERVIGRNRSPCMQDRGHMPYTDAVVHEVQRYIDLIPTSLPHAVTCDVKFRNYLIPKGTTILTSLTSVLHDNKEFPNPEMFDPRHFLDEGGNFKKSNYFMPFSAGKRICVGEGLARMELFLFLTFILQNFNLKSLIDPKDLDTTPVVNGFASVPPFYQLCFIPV
CYP2C19 inhib: blockers of cytochrome P450 2C19 activity – biochemical, luminescence, ADME assay, primary screen. P33261. CYP2C19 Supersomes, luciferin-H EGE luminescence, 30 min. inhibition, % at 5 µM. 21% of 96,000 active;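 active = CYP2C19 inhibition above a set limit at 5 µM in the primary screen, cut at about 50% in these data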
Large screens that a line does not name were inactive.

Cc1cccc(N2CCN(CC(=O)Nc3ccc(-n4cnnn4)cc3)CC2)c1C	none
Cc1ccc(OCCCC(=O)NCc2ccco2)cc1	none
Clc1ccc(Cc2ccc(SCc3ccccc3)nn2)c(Cl)c1	none
CCn1c(=O)cc(N2CCC3(CC2)OCCO3)[nH]c1=O	none
O=C1CC(C(=O)Nc2ccc(C(=O)O)cc2)C(c2ccccc2)O1 (stereo not given)	none
C=CCSC1=N/C(=C\c2ccc(C)o2)C(=O)S1	CYP2C19 inhib 82
Cc1nc(N2CCN(C(=O)c3ccc(Cl)cc3)CC2)c(C#N)c2c1COC(C)(C)C2	CYP2C9 inh 50.3, CYP2C19 inhib 82.8
COc1ccc(-c2[nH]ncc2/C=N\NS(=O)(=O)c2ccc(Cl)cc2)cc1	CYP2C9 inh 68, CYP2C19 inhib 90
Cc1ccccc1OCCN1C(=O)NC2(CCCc3ccccc32)C1=O (stereo not given)	none
Cc1cc(C)c2[nH]c(=O)c(CN(C(=O)C3CCCO3)C3CCCC3)cc2c1 (stereo not given)	none
COC(=O)c1cc2ccsc2n1CC(=O)Nc1ccc(N(C)C)cc1	CYP2C19 inhib 53
CCOC(=O)c1c(NC(=O)CSc2nnc(C)c(=O)[nH]2)sc2c1CCCC2	CYP2C9 inh 98
O=C(CSc1ncnc2sc3c(c12)CCCCC3)NCc1ccco1	none
COC(=O)c1cc(C)sc1NC(=O)C1CC=CCC1C(=O)O (stereo not given)	none
CC(C)(C)NC(=O)CSc1nc2ccccc2n1-c1ccccc1	CYP2C9 inh 99.6, CYP2C19 inhib 99.1
CCOC(=O)CSc1nc2cc(C)ccc2cc1C#N	none
C/C=C/COC(=O)c1[nH]c2c(c1C)C(=O)CC(c1ccco1)C2 (stereo not given)	none
Cn1c(SCC(=O)N2CCc3ccccc32)nc2cccnc21	CYP2C19 inhib 82
O=C(NCc1cccs1)C(Cc1ccccc1)NS(=O)(=O)c1cccs1 (stereo not given)	none (no result: CYP2C9 inh, CYP2C9 activ, CYP2C19 activ, CYP2C19 inhib)
O=C1CCNc2cc3ccccc3cc21	CYP2C19 inhib 52
O=C(COC(=O)[C@H](Cc1c[nH]c2ccccc12)NC(=O)c1ccc(Cl)cc1)Nc1ccc2c(c1)OCO2	CYP2C9 inh 98
CCOc1ccc(N=Cc2c(O)cc(C)oc2=O)cc1	none
Cc1ccccc1CSc1nc2c(c(=O)[nH]1)CCCC2	CYP2C9 inh 60
Cc1csc(SCC(=O)Nc2ccc(S(=O)(=O)N3CCCC3)cc2)n1	CYP2C9 inh 94, CYP2C19 inhib 65
Fc1ccc(CN2CCCCCCC2)c(F)c1	none (no result: EphB4 ephrin blk)
CC1(C(=O)NCc2cccnc2)CCC(=O)N1CCc1ccccc1 (stereo not given)	none (no result: CYP2C9 inh, CYP2C9 activ, CYP2C19 activ, CYP2C19 inhib)
CC(OC(=O)c1cc2sccc2n1C)C(=O)NCc1ccc2c(c1)OCO2 (stereo not given)	CYP2C9 inh 82
S=C(Nc1cccc(Cl)c1)Nc1ccccc1Oc1ccccc1	CYP2C9 inh 65.9
CC(C)CC(C(=O)NCc1ccccn1)N1C(=O)c2ccccc2C1=O (stereo not given)	CYP2C19 inhib 70.8
O=C(c1ccccc1)N1CCN(Cc2c[nH]c3ccccc23)CC1	CYP2C19 inhib 65
Cc1nc(-c2cccc(NC(=O)c3cc4cc(Br)ccc4oc3=O)c2)cs1	none
CCc1ccc(N(C(=O)CCC(=O)Nc2cc(C)on2)C(C(=O)NC2CCCC2)c2ccco2)cc1 (stereo not given)	none (no result: CYP2C9 inh, CYP2C9 activ, CYP2C19 activ, CYP2C19 inhib)
CCOC(=O)c1nn(-c2ccc(Br)cc2)cc1C(=O)c1cccc2ccccc12	none
COc1ccc(NC(=O)CCC(=O)Nc2nnc(C(F)(F)F)s2)c(OC)c1	CYP2C9 inh 65
CC(=O)OC(C)(CCC(C)(OC(C)=O)C(C)=O)C(C)=O (stereo not given)	none
COc1ccc2c(c1OC)C(=O)N1c3ccccc3COC21 (stereo not given)	none
COc1cccc(C2CC(c3ccc(Cl)cc3Cl)Nc3nc(N)nn32)c1 (stereo not given)	CYP2C9 inh 54, CYP2C19 inhib 67
CCCNS(=O)(=O)c1ccc(OCC(=O)NCc2ccco2)cc1	none
O=C(Nc1nccs1)c1ccc(NC(=O)c2ccco2)cc1	CYP2C9 inh 51
CCN1CCc2c(C#N)c(NCc3ccccc3)nc(N(CC)CC)c2C1	none
CC(OC(=O)c1cc2sccc2n1C)C(=O)NCCc1ccccc1 (stereo not given)	CYP2C9 inh 83, CYP2C19 inhib 52
C=CCc1cc(/C=N\NC(=O)CSc2nnc(CCCc3ccc(OC)c(C)c3)o2)cc(OC)c1O	CYP2C9 inh 83, CYP2C19 inhib 86
CCOc1ccc(C2CC(c3ccccc3C)n3ncnc3N2)cc1 (stereo not given)	CYP2C19 inhib 64
CCCOC(=O)NC(CC)COC(=O)Nc1cc(C)ccc1C (stereo not given)	CYP2C19 inhib 70
CC1=C(C(=O)OC(C)(C)C)C(c2ccco2)C(C#N)=C(N)O1 (stereo not given)	CYP2C9 inh 52.1, CYP2C19 inhib 93.4
COc1c(Cl)cc(-c2noc(C)c2C(=O)NCc2ccccc2)cc1Cl	none
C/C(=N\Nc1cc(Cl)nc(C)n1)c1ccccc1	none
Cc1ccc(NC(=O)CSc2nnc(Cc3cccn3C)n2-c2ccc(F)cc2)cc1	none
Cc1nc(SCc2cccc(F)c2)[nH]c(=O)c1C#N	CYP2C9 inh 74.8
Cc1cc2oc(=O)cc(CN3CCc4ccccc43)c2cc1Cl	CYP2C9 inh 61, CYP2C19 inhib 79
Cc1occc1-c1nnc(SCC(=O)NCC2CCCO2)n1C (stereo not given)	none
Nn1c(SCC(=O)N2CCc3ccccc3C2)nnc1-c1cccs1	none
Cc1cccc(C(=O)NNC(=O)c2ccc(Cl)cc2)c1O	CYP2C9 activ 2.9, CYP2C19 inhib 50
COC(=O)c1ccc(COc2ccc3c(C)c(C)c(=O)oc3c2C)o1	EphB4 ephrin blk 21.6
COc1ccc(C(=O)OCCN2C(=O)c3ccccc3C2=O)cc1	CYP2C9 inh 71.9, CYP2C19 inhib 92.8
COc1ccc(-c2cc(-c3cccs3)c(C#N)c(SCC(=O)NCc3ccco3)n2)cc1	CYP2C9 inh 85 (no result: EphB4 ephrin blk)
CC(=O)c1c(N)c(C#N)c(C)n1-c1ccc(Br)cc1	CYP2C19 inhib 94
CC(C)CC(NC(=O)OC(C)(C)C)C(=O)NCc1ccccc1 (stereo not given)	none
CCn1c(SCC(=O)N2CCCc3ccccc32)nnc1-c1ccco1	CYP2C19 inhib 71 (no result: EphB4 ephrin blk)
CCOC(=O)N1CCC(N2C(=O)c3ccc(C(=O)NCc4ccco4)cc3C2=O)CC1	none
Cc1cc(C)nc(SCC(=O)Nc2ccc(S(=O)(=O)N3CCCCC3)cc2)n1	CYP2C9 inh 75
COc1ccc(CCNC(=O)CSc2nnnn2-c2ccccc2OC)cc1OC	none
Cc1ccccc1-n1c(=O)cc(N2CCc3ccccc32)[nH]c1=O	none
COC(=O)c1cc2ccccc2c(=O)s1	CYP2C19 inhib 61.1
Cc1nc2ccccc2n1/N=C/c1cccnc1	none
O=C(Cn1nc(-c2ccccc2)ccc1=O)NCC1COCCO1 (stereo not given)	none (no result: CYP2C9 inh, CYP2C9 activ, CYP2C19 activ, CYP2C19 inhib)

Bioassay records deposited in PubChem BioAssay by several laboratories.
